TROY signal inh: blocks TROY-dependent signaling in reporter cells; Q293 LMP1-TROYcd NF-kB luciferase reporter, 4 h; inhibition, % at 10 µM; hit rate 0.98% among 360,000; AID 1347056;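 active = compounds whose plate-normalised and pattern-corrected inhibition of the luciferase reporter signal at the single screening dose is 50% or more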
CF NFkB block: cystic fibrosis NF-kB activation inhibition; KKLEB NF-kB-GFP reporter, PAF-induced, GFP fluorescence overnight; inhibition, % at 5 µM; hit rate 0.86% among 360,000; AID 588850;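 active = at least 50% inhibition at 5 µM, scaled per plate between neutral and stimulator controls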;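 note: PAF is a Pseudomonas aeruginosa culture filtrate used as stimulus; plate controls were PAF-stimulated DMSO wells for no effect and unstimulated DMSO wells for full effect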
TWEAK-Fn14 inh: inhibitors of TWEAK-Fn14 interaction signaling; TWEAK-stimulated Fn14 reporter cells, luciferase luminescence, 8 h; inhibition, % at 10 µM; hit rate 2% among 360,000; AID 1159606; in the data active = inhibition above about 50%
KKLEB cytotox: reduces viability of KKLEB cystic fibrosis airway cells | KKLEB CF airway cells viability, ATPlite luminescence, overnight; hits give low values; cells stimulated with P. aeruginosa culture filtrate | activity change (cytotoxicity), % at 5 µM | hit rate 0.36% among 360,000 | AID 602141;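 active = corrected activity change at or below -50% at 5 µM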
Peg3 prom inh: reduces Peg3 promoter-driven luciferase expression in HeLa | inhibition, % at 20 µM | AID 588405 | hit rate 1.7% among 360,000 | HeLa PEG-Prom luciferase reporter, luminescence, overnight;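 active = inhibition of at least 50% at 20 µM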
HIF-2a block: inhibitors of HIF-2a | AID 624352 | hit rate 0.72% among 360,000 | inhibition, % at 18.8 µM | 786-0 RCC cells HIF-2a reporter, luciferase luminescence, overnight;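 active = inhibition of the luminescence signal of 40% or more relative to plate controls, in a single-dose primary screen at 18.75 µM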
An asterisk follows results filed as active; x = not tested or not shown. Rows were chosen to be rich in hits. Some 3.9% of all compounds tested hit in one or more screens of this group.

SMILES	TROY signal inh	CF NFkB block	TWEAK-Fn14 inh	KKLEB cytotox	Peg3 prom inh	HIF-2a block
CC(=O)Oc1ccc2c(=O)c(N3C(=O)c4ccccc4C3=O)c(C)oc2c1C	2.2	8.5	-7.2	-7.6	5.6	11.9
CCCCC(=O)Nc1ccccc1Oc1ccccc1	-4.4	12.9	0.4	-32.9	7.2	12.7
CCN1/C(=C/C(C)=C/c2sc3ccccc3[n+]2CC)Sc2ccccc21	33.4	6.0	82.4*	-43.4	104.0*	95.2*
Fc1cccc2sc(Nc3nnc(-c4ccccc4)o3)nc12	-47.2	-1.7	103.2*	4.1	-184.3	-171.9
Cc1ccc(C(C)C)c(OCc2ccc(C(=O)N/N=C/c3ccc(O)cc3O)cc2)c1	-6.6	13.5	27.3	-9.7	31.9	71.5*
CCOC(=O)c1cnc2c(-c3ccc(F)cc3)cnn2c1C(F)(F)F	-16.4	-6.6	-39.8	1.5	-77.6	-65.0
OC(CNCCc1ccc(Cl)cc1)COc1ccc2ccccc2c1 (centres undefined)	-8.1	0.6	-12.5	-4.2	66.7*	1.2
Cc1ccc(N2CC(O)Cn3c2nc2c3c(=O)[nH]c(=O)n2C)cc1 (centres undefined)	11.3	6.9	-5.2	12.7	19.1	13.1
Cc1ccc(-n2ncc3c(NNC(=O)c4ccco4)ncnc32)cc1Cl	19.2	21.8	50.3*	-13.2	-39.7	-66.2
CCOC(=O)[C@H]1[C@H]2COc3ccc(OC)cc3[C@@H]2N2C(=O)CN(Cc3ccc(C)cc3)C(=O)[C@@]12C	-6.2	-3.2	0.3	5.0	-5.2	13.7
CCOC(=O)c1sc2nc[nH]c(=O)c2c1C	-17.3	-4.0	27.8	8.0	-27.2	-14.8
CCCC(=O)NC(c1cccs1)c1cc([N+](=O)[O-])c2cccnc2c1O (centres undefined)	-0.2	23.9	11.4	-3.8	54.3*	14.2
COc1ccc(-c2cc3nc(C)c(CCC(=O)NCc4ccc(F)cc4)c(C)n3n2)c(OC)c1	-1.0	3.5	10.8	-14.1	-6.7	16.3
CCC(C)OC(=O)c1cc(C)nc2c(Br)cc(Br)cc12 (centres undefined)	12.0	19.8	14.9	-3.0	19.4	12.2
COc1ccc(C(=O)c2ccc([N+](=O)[O-])cc2Cl)cc1	-38.2	2.0	0.2	-6.2	-10.8	-54.2
CCN(C(=O)/C=C/c1ccc(OC)cc1)C1CCS(=O)(=O)C1 (centres undefined)	-6.9	14.7	-15.2	-18.8	10.4	4.1
O=C(Nc1ccccc1)C1CCCN(C(=O)c2ccc(F)cc2)C1 (centres undefined)	0.2	13.2	-10.6	-8.8	13.5	14.3
Cc1ccc(S(=O)(=O)N2CCOCC2)cc1NC(=O)COC(=O)CCn1c(C)csc1=O	21.8	-5.9	14.5	1.1	8.1	12.9
O=C(Nc1cccc(O)c1)c1cc(-c2ccccc2Cl)on1	50.6*	-12.5	77.1*	-41.8	-45.1	-61.5
COc1ccc(/C=N/NC(=O)c2ccc(N(C)S(=O)(=O)c3ccccc3)cc2)cc1	-4.0	19.5	51.4*	-4.2	-0.8	15.2
O=C(c1cc(-c2ccc(F)cc2)on1)N1CCOCC1	-3.3	8.2	31.5	2.0	-165.2	-140.7
CCN1CCCC1CNC(=O)c1ccc2c(c1)NC(=O)/C(=C\c1ccc(OC)c(OC)c1)S2 (centres undefined)	2.5	-8.1	-59.1	4.6	40.4	21.4
COc1ccccc1C(=O)CC(=O)c1ccccc1	-42.6	-29.8	-4.6	3.3	-188.4	-248.5
COc1cccc(CNc2nc3cc(-c4cnn(Cc5ccccc5)c4)sc3c(=O)n2C)c1	20.4	20.7	68.0*	0.5	25.0	-3.5
O=C(COc1ncnc2c(Cl)cc(Cl)cc12)NC1CCCCCC1	1.3	1.1	-28.6	-5.1	9.5	5.9
SMILES	TROY signal inh	CF NFkB block	TWEAK-Fn14 inh	KKLEB cytotox	Peg3 prom inh	HIF-2a block
Cc1cc(Br)ccc1NC(=O)c1ccccc1-c1ccccc1	-9.6	-6.8	-12.1	3.6	5.4	13.9
CC(=O)N1CCOc2ccc(S(=O)(=O)Nc3ccc(Cl)cn3)cc21	53.6*	-20.9	0.9	-3.1	16.8	10.2
COc1ccc(-c2cc(NC=O)c3ncc(-c4cccc(C(=O)NCCN(C)C)c4)n3c2)cn1	-15.6	12.4	-31.7	-15.3	3.0	3.8
O=C(N/N=C/c1ccc(N2CCOCC2)cc1)c1ccccc1OCCOc1ccccc1	14.7	10.8	31.2	-13.2	62.4*	-2.7
O=C(NN=Cc1cccc2ccccc12)C(=O)NN=Cc1cccc2ccccc12	-2.8	-24.3	-17.8	6.2	51.1*	2.3
C=CCn1c(SCC(=O)N(C)C2CCCCC2)nnc1C1CC1	5.8	17.6	-4.6	-0.2	5.9	3.1
O=c1c(Cl)c(Nc2cccc(Cl)c2)cnn1-c1nc2ccccc2s1	26.4	-3.5	61.7*	-0.2	-179.1	-121.2
COCCCNc1ncnc2ccc(C)cc12	54.9*	18.5	39.3	-6.0	-82.3	-80.8
CC1(C)CC(=O)C=C(C#CC2(O)CCCCC2)C1	8.3	19.9	63.8*	-16.6	18.0	33.7
CCCn1c(N)c(N(CCOC)C(=O)c2ccc([N+](=O)[O-])c(C)c2)c(=O)[nH]c1=O	-7.3	-8.3	13.1	4.6	-6.7	11.2
Cc1nc2c(Br)cc(Br)cc2c(=O)n1-c1ccccc1NC1OCC(O)C(O)C1O (centres undefined)	0.8	-34.4	9.3	6.3	-4.7	-0.3
CCN(CC)S(=O)(=O)c1ccc(Cl)c(NC(=O)COC(=O)c2cc(-c3ccccc3Cl)nc3ccccc23)c1	94.8*	0.2	109.8*	1.6	-4.4	13.7
CCOc1ccc(NC(=O)COC(=O)C2COc3ccccc3O2)cc1 (centres undefined)	-14.3	4.0	10.7	9.8	0.4	4.1
Cc1cc(C)c2c(=O)n3c(nc2c1)C(Cc1ccccc1)NC(=O)c1cc2ccccc2cc1-3 (centres undefined)	6.1	73.6*	-12.5	-63.2*	-1.6	-5.5
COc1cc(/C=N/NC(=O)c2cc[n+]([O-])cc2)cc(OC)c1OC	23.5	6.6	-6.6	7.9	-0.5	14.9
CC(=O)c1ccc(-c2cnc3c(NC=O)cc(-c4cccc(C(=O)N(C)C)c4)cn23)cc1	10.8	32.9	16.7	-6.7	40.1	15.6
O=C(c1cc(N2C(=O)C3C4CCC(C4)C3C2=O)ccc1Cl)N1CCCCCC1 (centres undefined)	12.4	1.7	0.3	-0.7	15.1	10.5
CN(Cc1ccc(Cl)cc1)C(=O)CCl	11.3	50.2*	4.3	-56.7*	18.0	-5.7
CN1/C(=C\C=O)C(C)(C)c2ccccc21	-9.3	-30.2	6.0	27.0	7.1	19.7
O=C(Cc1ccccc1)Nc1cccc(N2C(=O)C=CC2=O)c1	0.1	52.0*	-5.8	1.6	96.3*	26.5
C[C@]12C=CC(=O)C=C1CC[C@@H]1[C@@H]2[C@@H](O)C[C@@]2(C)[C@H]1CC[C@]2(O)C(=O)COC(=O)CCC(=O)O	20.8	55.6*	-4.0	16.0	12.0	31.8

Screens deposited in PubChem by Sanford-Burnham Center for Chemical Genomics.
